Over roughly 3,200 compounds, “TSA(with NAD+) / Primary screening (TSA) / delta Tm (K)” has its median near -0.04; the highest 2% begin near 0.37. This is one part of a sample in which the highest values are shown more often than they occur.
The molecules below were run against NAD-dependent deacetylase Sirtuin 1 (human, UniProt Q96EB6) (assay: primary screen, delta tm). Settings: 10 µM.
Design: single well (n = 1, as 'the same TSA')
Experimental: A total of 3,192 compounds extracted from the proposed lists were first screened by thermal shift assay (TSA), which determined a melting temperature shift (ΔTm) of Sirtuin 1 upon the addition of a test compound at a concentration of 10 µM (n = 1) with primary hit criteria of ΔTm > 0.45 K or ΔTm < −1.5 K. Primary hits (48 compounds) were retested in the same assay at three concentrations (5, 10, 20 µM, n = 4) for hit confirmation and for dose-dependency check. Secondary hits (41 compounds) were checked their selectivity for Sirtuin 1 based on counterscreening on unrelated protein targets (bovine carbonic anhydrase (CA) and recombinant SH2 domain of hABL1 kinase (ABL1)) at three different concentrations (5, 10, 20 µM, n = 4), which yielded 38 hit compounds, hereafter referred to as TSA hits. The TSA screening above was conducted in the absence of NAD+. As noted, the structure of Sirtuin 1 is different in the presence of NAD+ and substrate. The chemical profile of TSA hits found from the different conditions could be different. […] As a result, 39 TSA hits were found.

Sequence of NAD-dependent deacetylase Sirtuin 1 (Q96EB6 2-747 limits assumed): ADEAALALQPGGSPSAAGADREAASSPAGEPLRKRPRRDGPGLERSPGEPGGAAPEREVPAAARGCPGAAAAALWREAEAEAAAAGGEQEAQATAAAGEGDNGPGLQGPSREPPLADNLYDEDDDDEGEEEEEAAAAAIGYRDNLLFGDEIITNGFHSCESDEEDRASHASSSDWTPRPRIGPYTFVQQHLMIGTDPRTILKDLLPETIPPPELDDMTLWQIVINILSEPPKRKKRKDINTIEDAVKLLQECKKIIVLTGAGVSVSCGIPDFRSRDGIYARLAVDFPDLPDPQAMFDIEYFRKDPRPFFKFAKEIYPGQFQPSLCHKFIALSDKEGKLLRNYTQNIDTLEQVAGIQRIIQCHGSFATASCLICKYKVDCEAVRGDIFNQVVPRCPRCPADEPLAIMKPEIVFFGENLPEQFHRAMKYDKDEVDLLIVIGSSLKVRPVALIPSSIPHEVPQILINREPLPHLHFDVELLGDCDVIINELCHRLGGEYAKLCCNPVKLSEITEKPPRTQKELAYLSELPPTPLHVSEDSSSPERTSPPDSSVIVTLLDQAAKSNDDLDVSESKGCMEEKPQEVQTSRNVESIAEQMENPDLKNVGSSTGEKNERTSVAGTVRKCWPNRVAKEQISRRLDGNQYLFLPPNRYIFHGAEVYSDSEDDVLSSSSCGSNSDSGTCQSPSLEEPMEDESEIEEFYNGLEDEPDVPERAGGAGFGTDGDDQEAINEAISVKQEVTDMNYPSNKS

Structure (SMILES)	TSA(with NAD+) / Primary screening (TSA) / delta Tm (K)
C=C(Br)CN	0.06 K
COc1cc(C(C)=O)ccc1COc1ccc(C(=O)OC(C)C(=O)NC23CC4CC(CC(C4)C2)C3)cc1OC (stereo not shown)	0.09 K
CC(NC(=O)COC(=O)c1cccc(S(=O)(=O)NCc2ccccc2)c1)C12CC3CC(CC(C3)C1)C2 (stereo not shown)	0.05 K
CC(O)CCCN (stereo not shown)	-0.11 K
CS(=O)(=O)c1ccc(NCCNC(=O)C23CC4CC(C2)CC(c2ccccc2)(C4)C3)c([N+](=O)[O-])c1	0.18 K
Cc1ccc(N(C)S(=O)(=O)c2cccc(C(=O)Nc3ccc4c(c3)C(=O)N(C)C4=O)c2)cc1	0.89 K
CN(c1ccccc1)S(=O)(=O)c1ccc(C(=O)NNC(=O)C23CC4CC(CC(C4)C2)C3)cc1	0.08 K
CN(c1cccc(Cl)c1)S(=O)(=O)c1cccc(C(=O)Nc2cccc(C#N)c2)c1	0.45 K
O=C(Nc1cccc(S(=O)(=O)N2CCOCC2)c1)c1cn(-c2ccccc2)nc1-c1ccc(Cl)cc1	0.63 K
Nc1nc(COC(=O)c2cccc(NC(=O)c3cccs3)c2)nc(Nc2ccccc2)n1	0.42 K
CCN(CC(=O)Nc1ccc(OC)cc1)CC(=O)Nc1ccc(C(N)=O)cc1	-0.04 K
Cc1ccc(C(=O)Nc2ccc(N3CCN(Cc4ccccc4)CC3)cc2)cc1NC(=O)c1ccco1	0.12 K
Cc1nc(-c2ccc(CCNC(=O)c3ccc(NC(=O)c4cccs4)cc3)s2)cs1	0.58 K
CN(C)c1ccc(S(N)(=O)=O)cc1N	-0.04 K
O=C(Nc1cccc(S(=O)(=O)N2CCOCC2)c1)C(c1ccccc1)c1ccccc1	0.16 K
NC(=O)C1CCCN(c2ncnc3sc4c(c23)CCCC4)C1 (stereo not shown)	-0.15 K
Cc1sc2nc(CSc3ccccc3)nc(N3CCCC(C(N)=O)C3)c2c1C (stereo not shown)	-0.18 K
COc1ccc(N(C)S(=O)(=O)c2cccc(C(=O)Nc3ncc(C(N)=O)s3)c2)cc1	-0.03 K
CCOc1ccc(NC(=O)CN(C)Cc2ccc(C(=O)Nc3ccccc3)cc2)cc1OCC	-0.02 K
NC(=O)NCc1ccc(C(=O)Nc2nc(-c3c[nH]c(C(N)=O)c3)cs2)cc1	0.11 K
N#C/C(=C\c1[nH]c2ccccc2c1Cl)C(N)=O	-0.09 K
O=C(CN1CCc2ccccc21)Nc1cnc2ccccc2c1	-0.13 K

Structure (SMILES)	TSA(with NAD+) / Primary screening (TSA) / delta Tm (K)
NC(=O)c1cc(C2CCCN(c3nccc(-n4cccn4)n3)C2)n[nH]1 (stereo not shown)	0.05 K
Cc1cccc(-n2ccnc2SCC(=O)Nc2ccc(S(=O)(=O)Nc3nccs3)cc2)c1C	0.13 K
O=C(COC(=O)c1cc(-c2ccc(Cl)cc2)nc2ccccc12)NNC(=O)c1cccs1	0.16 K
Cc1ccc(N(C)S(=O)(=O)c2cccc(C(=O)Nc3ccc(Br)c(C)c3)c2)cc1	0.73 K
Cc1ccc(NC(=O)COC(=O)c2ccc(-n3nnc4ccccc43)c([N+](=O)[O-])c2)cc1C	0.35 K
COC(C)CN (stereo not shown)	-0.12 K
CN1C(=O)c2oc3ccccc3c(=O)c2C1c1ccccc1F (stereo not shown)	0.01 K
NC(=O)C1CCN(c2nc(CN3CCCCC3)nc3sc4c(c23)CCC4)CC1	-0.19 K
O=C(COC(=O)C1=COCCO1)Nc1cccc2c1C(=O)c1ccccc1C2=O	0.01 K
NC1=Nc2nc3ccccc3n2C(c2ccc(-c3ccc(C(=O)O)cc3)o2)N1 (stereo not shown)	1.27 K
CC(C)C(NC(=O)CCCn1c(=O)oc2cc([N+](=O)[O-])ccc21)c1nnc2ccccn12 (stereo not shown)	-0.11 K
COc1ccc(C(=O)NCCc2ccc(-c3csc(C)n3)s2)cc1	-0.09 K
CN(CCC#N)C(=O)C(C)(C)c1ccccc1	-0.08 K
O=C(CCC(=O)c1ccccc1)Nc1ccccc1Cc1ccccc1	-0.11 K
O=C(NN/C=C1/C(=O)N(c2cccc(C(F)(F)F)c2)C(=O)c2ccccc21)c1cccc(S(=O)(=O)Nc2ccccc2Cl)c1	0.99 K
O=C(Cc1c[nH]c2ccccc12)N1CCc2[nH]c3ccccc3c2C1	0.37 K
Cc1cc(N(C)C)n2nc(C(F)(F)F)c(-c3ccccc3)c2n1	-0.05 K
O=C(CN1CCCCCCC1=O)NCCc1nc2ccccc2[nH]1	-0.22 K
NC(=O)C1CCN(c2nc(-c3cccs3)nc3sc4c(c23)CCCC4)CC1	2.33 K
O=C(COC(=O)c1cccc(S(=O)(=O)NCc2ccccc2)c1)NC12CC3CC(CC(C3)C1)C2	-0.25 K
CC1CCc2sc(C(=O)Nc3ccccc3Cc3ccccc3)cc2C1 (stereo not shown)	-0.13 K
O=C(CCc1ccccc1)NC1CCN(c2ccc([N+](=O)[O-])c3cccnc23)CC1	-0.21 K

Structure (SMILES)	TSA(with NAD+) / Primary screening (TSA) / delta Tm (K)
CC1CCC(C(N)=O)CN1c1ncnc2ccsc12 (stereo not shown)	0.05 K
O=C1/C(=C/c2ccccc2)Oc2cc(O)ccc21	-0.06 K
Cc1ccc(C(=O)Nc2nc3ccc(NS(=O)(=O)c4ccc5c(c4)CCC(=O)N5)cc3s2)s1	0.46 K
O=C(CSc1nnnn1-c1ccc(O)cc1)N1N=C(c2ccc3ccccc3c2)CC1c1ccccc1 (stereo not shown)	0.66 K
C=CCOc1ccc(C(=O)C2=C(O)C(=O)N(CCN3CCOCC3)C2c2ccco2)cc1 (stereo not shown)	-0.01 K
Cc1ncc(CN2CCC(Nc3ccc4nnnn4n3)C(C)C2)s1 (stereo not shown)	0.09 K
CCNC(=O)c1cccc(NC(=O)C2CCN(S(=O)(=O)c3cc(C(C)(C)C)ccc3C)CC2)c1	0.16 K
COc1cccc(NC(=O)c2cccc(S(=O)(=O)N(C)c3ccc(C)cc3)c2)c1	-0.06 K
COc1ccc(/C=C2/Oc3cc(O)ccc3C2=O)c(OC)c1	0.12 K
COc1ccnc(N2CCN(C(=O)c3ccc(C(N)=O)s3)CC2)n1	-0.13 K
Cc1cc(F)ccc1N1CCCC(Nc2ccc3nnnn3n2)C1 (stereo not shown)	0.68 K
O=C(COc1ccccc1C(=O)Nc1ccc(S(=O)(=O)Nc2nccs2)cc1)Nc1cccc(C(F)(F)F)c1	0.82 K
COC1CCCC1NC(=O)Cc1sc(S)nc1C (stereo not shown)	-0.26 K
NC(=O)C1CCN(c2nc(CSc3ccccc3)nc3sc4c(c23)CCCC4)CC1	2.22 K
Oc1cccc2c1Cc1c-2nc2ccc(Cl)cc2c1-c1ccccc1Cl	0.52 K
Cc1nc(-c2ccccn2)[nH]c(=O)c1CC(=O)NCCc1cccc2cccnc12	0.28 K
O=C(CCc1ccc2c(c1)OCO2)N1CCc2[nH]c3ccccc3c2C1	-0.01 K
CC(=O)Nc1ccc(NC(=O)c2cccc(C(N)=O)c2)cc1C	-0.12 K
Cc1cc(NN)n2nc(C(F)(F)F)c(-c3ccc(Cl)cc3)c2n1	0.37 K
CC(C)c1ccc(C(NC(=O)c2cccc(C(N)=O)c2)c2cccs2)cc1 (stereo not shown)	-0.05 K
O=C(Nc1cccc(S(=O)(=O)N2CCOCC2)c1)c1ccccc1Cc1ccccc1	-0.09 K
Cc1nc(N2CCC(NC(N)=O)CC2)c2c3c(sc2n1)CCCC3	-0.03 K

Structure (SMILES)	TSA(with NAD+) / Primary screening (TSA) / delta Tm (K)
Cc1ccc(-c2nn(-c3ccccc3)cc2C(=O)Nc2cccc(S(=O)(=O)N3CCOCC3)c2)cc1	0.26 K
Cc1c(C=C2C(=O)NC(=S)NC2=O)c2ccccn2c1C(=O)c1cccc([N+](=O)[O-])c1	-0.03 K
O=C(Nc1cc(S(=O)(=O)N2CCOCC2)ccc1O)C1=COCCO1	-0.16 K
O=C(COC(=O)c1cccc(NS(=O)(=O)/C=C/c2ccccc2)c1)NC12CC3CC(CC(C3)C1)C2	-0.01 K
COc1ccc(N(C)S(=O)(=O)c2cccc(C(=O)Nc3ccc(Br)cc3F)c2)cc1	0.36 K
CC(=O)c1ccc(NC(=O)C(C)OC(=O)c2cccc(S(=O)(=O)NC(C)C34CC5CC(CC(C5)C3)C4)c2)cc1 (stereo not shown)	0.19 K
CN(C)Cc1ccc(C(=O)Nc2cccc(C(=O)NC3CC3)c2)cc1	0.01 K
O=C(O)c1ccc2[nH]c(C(F)(F)F)nc2c1	-0.14 K
Cc1ccccc1-c1nnn(Cc2cc(=O)oc3c(C)c(C)ccc23)n1	-0.18 K
CN(c1ccccc1)S(=O)(=O)c1cccc(NCC(=O)Nc2ccc(Br)cc2)c1	-0.01 K
O=C(CCCc1nc2ccccc2c(=O)[nH]1)N1CC2CC3CC(C2)CC1C3	-0.01 K
O=C(O)c1nc(Nc2ccc(Cl)cc2)c2ccccc2n1	-0.11 K
CCOc1cc(/C=N/NC(=O)c2cc3c(s2)CCCC3)ccc1OCC(=O)Nc1cccc(C(F)(F)F)c1	1.05 K
CCCCn1ccnc1C(=O)c1cccc(S(=O)(=O)N(C)c2ccccc2)c1	-0.08 K
CC1(C)NC(=O)N(CC(=O)Nc2sc3c(c2-c2nc4ccccc4[nH]2)CCCC3)C1=O	0.37 K
COc1ccc(-c2csc3nc(C)nc(N4CCN(C5CCS(=O)(=O)C5)CC4)c23)cc1OC (stereo not shown)	-0.09 K
O=C1NC(=S)NC(=O)C1=Cc1cn(-c2ccccc2)nc1-c1cc2ccccc2o1	0.56 K
NC(=O)C1CCN(c2ncnc3sc4c(c23)CCC4)CC1	-0.04 K
COc1ccccc1NS(=O)(=O)c1cccc(NC(=O)c2oc3ccccc3c2CSC)c1	-0.08 K

Source: paper PMC6925144, “A prospective compound screening contest identified broader inhibitors for Sirtuin 1” (Scientific Reports, 2019)
